# D2 PAM-1: HTS Assay for Positive Allosteric Modulators of the Human D2 Dopamine Receptor: Primary Screen for Potentiators; potentiation, % at 10 µM; D(2) dopamine receptor (Homo sapiens), P14416; HEK293 T-REx D2, calcium flux, EC20 dopamine potentiation; 340,000 compounds, 0.34% hits;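 active = potentiation over 3 SD above the plate norm, cut at about 30% in these data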; note: 0% is about no effect
# Target sequence (P14416 whole entry, looked up): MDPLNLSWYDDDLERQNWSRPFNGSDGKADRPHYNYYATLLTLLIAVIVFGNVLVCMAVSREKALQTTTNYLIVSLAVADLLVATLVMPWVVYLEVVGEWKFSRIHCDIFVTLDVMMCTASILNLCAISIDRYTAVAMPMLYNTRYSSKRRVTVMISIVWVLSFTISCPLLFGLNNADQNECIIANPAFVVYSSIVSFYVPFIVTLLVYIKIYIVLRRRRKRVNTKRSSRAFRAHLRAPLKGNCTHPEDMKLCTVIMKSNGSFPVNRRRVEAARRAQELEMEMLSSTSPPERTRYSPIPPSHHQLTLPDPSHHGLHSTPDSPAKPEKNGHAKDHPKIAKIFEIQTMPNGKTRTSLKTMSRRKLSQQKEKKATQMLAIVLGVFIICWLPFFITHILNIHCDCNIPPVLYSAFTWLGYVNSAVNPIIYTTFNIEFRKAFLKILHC
#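 Potentiation of an EC20 dopamine calcium response measured kinetically over 180 s, after a preceding 180 s compound-only read flagging agonists. Cells: inducible Hek293 Trex D2 line, 4000/well, cultured overnight at 30 C before dye loading.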
# D2 antagonist: HTS Assay for Allosteric Antagonists of the Human D2 Dopamine Receptor: Primary Screen for Antagonists; D(2) dopamine receptor (Homo sapiens), P14416; HEK293 TREx D2 cells, calcium flux, dopamine EC80; inhibition, % at 10 µM; 340,000 compounds, 2% hits; AID 485344, 2010; in the data active = inhibition above about 30%; inactive = below that, where a call was filed; note: 0% is about no effect
#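 Read-out: kinetic calcium fluorescence (1 cycle/s) in inducible HEK293 T-REx D2 cells after an EC80 dopamine addition that followed 180 s compound preincubation. Loss of the dopamine response indicates antagonism.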
# D2 ag-1: HTS Assay for Allosteric Agonists of the Human D2 Dopamine Receptor: Primary Screen for Agonists. D(2) dopamine receptor (Homo sapiens), P14416. HEK293 T-REx D2 cells, calcium flux agonist mode. activation, % at 2 µM. 340,000 compounds, 0.53% hits. AID 485358, 2010;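 active = activation over 3 SD above normal in the single-dose calcium agonist read, cut at about 30% in these data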; note: 0% is about no effect
#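 Tetracycline-induced HEK293 Trex cells with D2 receptor force-coupled to calcium signaling, plated overnight at 30 C and loaded with no-wash calcium dye. Calcium flux read kinetically for 180 s after compound addition; responses flag agonists.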
# D2 PAM-2: Beta-Arrestin HTS for Positive Allosteric Modulators of the Human D2 Dopamine Receptor: Potentiators. D(2) dopamine receptor (Homo sapiens), P14416. potentiation, % (no concentration beside the values). DiscoveRx D2 beta-arrestin cells, luminescence, 90 min; 100% = 57 uM dopamine signal. 360,000 compounds, 0.23% hits; in the data active = potentiation above about 50%; inconclusive = mostly about 30% to 49%
#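 PathHunter D2 cells, attached overnight at 37 deg C, received compound in DMSO plus dopamine at EC20 (50 nM final) for 90 min at 37 deg C. Beta-arrestin recruitment was read as luminescence after 1 h with detection reagent at ambient temperature.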
# D2 ag-2: Beta-Arrestin HTS for Positive Allosteric Modulators of the Human D2 Dopamine Receptor: Agonists; activation, % (test concentration not listed); DiscoveRx PathHunter D2 beta-arrestin, luminescence, 90 min; 100% = 57 uM dopamine signal; D(2) dopamine receptor (Homo sapiens), P14416; 360,000 compounds, 0.084% hits; in the data active = activation above about 40%; inconclusive = between about 15% and that limit
#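 Agonist mode: compounds alone added to overnight-plated D2 PathHunter cells for 90 min at 37 C, with 57 uM final dopamine (EC100) defining full response. Beta-arrestin recruitment detected by chemiluminescent reagent, read after 1 h at ambient temperature.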
# * marks the source's active call; other numbers are inactive results; u = inconclusive; x = no result given. Shown are actives, neighbours in structure and some others; about 2.4% of the full set was active somewhere.
SMILES,D2 PAM-1,D2 antagonist,D2 ag-1,D2 PAM-2,D2 ag-2
CCN(CC)S(=O)(=O)c1ccc(N2CCc3ccccc3C2)nc1,34.4*,-4.9,-1.6,-15.5,-8.8
COc1cc(SC)ccc1C(=O)Nc1nc2ccccc2[nH]1,-6.6,33.9*,0.9,-13.3,-11.0
Cc1ccc(CN=c2c([N+](=O)[O-])nn(-c3cccc(Cl)c3)n2O)cc1,-0.2,2.8,-5.1,u,u
CN(C)CCN1C(=O)C(=O)/C(=C(/O)c2ccc(OCc3ccccc3)cc2)C1c1ccncc1 (configuration not stated),2.8,42.0*,0.9,-0.7,0.1
Nc1c(C(=O)N2CCOCC2)sc2nc3c(cc12)CCC3,5.0,8.1,-0.6,-0.9,0.5
Cc1ccccc1NC1=NC(=S)N(CC(N)=O)C12CCOC(C)(C)C2 (configuration not stated),-8.3,44.4*,0.8,-5.7,-2.8
COC(=O)c1nn(-c2ccccc2)c2nnc(Cc3ccc(C)cc3)c(=O)n12,-0.5,-4.1,-0.2,-7.4,-3.7
CCN(CC)C(=O)CN1CCN(c2ccccc2F)CC1,-7.5,7.3,0.0,-17.9,0.4
Cc1onc(-c2ccccc2Cl)c1C(=O)NCCCN1CCOCC1,6.9,15.0,1.3,-1.0,-1.2
COc1ccc(CC(=O)NC(CC(=O)O)c2ccc(OC)cc2)cc1 (configuration not stated),-5.3,36.5*,-0.3,-14.1,-2.4
CCOC(=O)c1cc(-c2ccccc2)n(-c2cccc(C(=O)Nc3ccc(OC)cc3)c2)c1C,14.6,x,-0.2,x,x
Cc1noc(C)c1CSc1nc2ccccc2n1CCc1ccccc1,35.5*,-13.0,-1.0,-9.5,-1.6
COc1cccc(OC)c1C(=O)Nc1ccccc1C(=O)N1CCCC1,1.6,-0.6,0.6,5.5,0.4
COc1ccc(NC2=NCC(=O)N2c2ccccc2F)cc1,7.5,36.6*,-0.6,-0.9,-3.5
O=C(c1cc2ccccc2oc1=O)N1CCN(Cc2ccc3c(c2)OCO3)CC1,-8.4,1.2,0.3,-18.5,0.1
CCOC(=O)c1c(C)oc2c1c(C=NCCO)c(O)c1ccccc12,12.0,-25.3,3.4,19.5,8.2
CCc1ccc(NC(=O)Nc2cn(C)c(=O)c3ccccc23)cc1,8.2,x,-0.8,x,x
CC1(C)ON(C2CCCCC2)[C@H]2c3nc4ccccc4n3C[C@H]21,1.2,39.0*,1.6,-0.1,-0.2
COc1cccc(-n2c(SCc3ccc(F)cc3)nc3c([nH]c4ccccc43)c2=O)c1,10.5,x,0.0,x,x
Cc1cccc(NC(=O)CCS(=O)(=O)c2ccc3c(c2)NC(=O)CS3)n1,-3.4,38.8*,-0.1,-6.0,0.1
COc1ccc2c(c1)c(C(O)CN1CCC(Cc3ccccc3)CC1)c(C)n2C (configuration not stated),-25.8,50.8*,0.3,-19.5,-2.5
C=CCc1cc(Cl)ccc1OCCNCCN1CCOCC1,-23.9,-30.8,-0.3,-10.4,-1.5
Cc1cc(C)c(S(=O)(=O)NCC(c2ccc(N(C)C)cc2)N2CCc3ccccc32)c(C)c1 (configuration not stated),-0.1,x,0.3,x,x
O=C(N/N=C/c1ccc(OC(F)F)cc1)c1ccc(Br)cc1,-19.7,31.3*,-0.7,-30.8,0.3
CCN(CC(=O)Nc1c(F)cccc1F)C(=O)Cc1csc(-c2ccccc2)n1,-4.8,35.3*,-0.7,-6.9,-4.9
SMILES,D2 PAM-1,D2 antagonist,D2 ag-1,D2 PAM-2,D2 ag-2
COc1ccc(C(=O)N2CCN(S(=O)(=O)c3ccc(Cl)cc3)CC2)cc1OC,6.2,-0.2,0.5,-3.1,2.7
O=C(Cn1cc(S(=O)(=O)c2ccccc2)c(=O)c2cc3c(cc21)OCO3)Nc1ccc(Cl)cc1,-27.2,x,0.6,x,x
COc1ccc(C)cc1NC(=O)C(CCSC)NS(=O)(=O)c1ccc2c(c1)oc(=O)n2C (configuration not stated),14.0,x,x,x,x
O=C(c1ccccc1)c1ccc(Cn2cc(CCCO)nn2)cc1,6.1,4.7,-0.5,-11.7,-0.7
CCOC(=O)C1CCN(c2cc(C)nc3c(-c4ccccc4OC)c(C)nn23)CC1,-0.6,x,-0.7,x,x
CN(C(=S)Nc1ccc(Oc2ccccc2)cc1)c1ccc(O)cc1,10.1,-8.3,-1.4,81.9*,u
CC(C)Oc1ccc(C(=O)NC2CCN(Cc3ccccc3)CC2)cc1,-22.8,-11.8,-0.5,-26.3,-3.2
COc1ccc(CN2CCNC(=O)C2CC(=O)NC2CCCC2)c(OC)c1 (configuration not stated),106.8*,-26.9,-0.3,-5.7,-1.4
O=C(CC(c1ccccc1)c1cc(Br)ccc1O)NCCN1CCOCC1 (configuration not stated),7.6,77.0*,-2.6,-32.3,-1.9
OC(CCCN1CCCCC1)(c1ccccc1)c1ccccc1,-27.9,80.1*,1.3,-25.4,-5.9
CCN1CCN(c2nc3c(C)cccn3c(=O)c2/C=C(\C#N)S(=O)(=O)c2ccccc2)CC1,x,37.3*,-0.2,-7.3,-0.1
O=C(c1ccccc1O)N1N=C(C(F)(F)F)CC1(O)c1ccc([N+](=O)[O-])cc1 (configuration not stated),-7.0,-5.9,0.9,-12.6,-7.2
O=[N+]([O-])c1ccc(-c2ccc(C=Nc3cccc4ccccc34)o2)cc1,3.7,-3.7,-0.6,14.5,-0.4
Cc1ccc(-c2cc(C(F)F)nc(NCc3cccnc3)n2)cc1,42.0*,1.4,0.7,-22.9,-2.1
O=C(NC(=S)N1CCOCC1)C12CC3CCC(CC(C3)C1)C2,4.5,14.2,1.3,4.0,-1.3
O=C(Nc1ccc(F)cc1)c1ccc2ncsc2c1,-5.7,17.9,-0.1,-3.2,5.9
COc1ccc(C)cc1S(=O)(=O)NCCC1=CCCCC1,6.9,18.2,0.9,-16.9,-3.0
CC(C)(C)CC(C)(C)NC(=S)NC1CCN(Cc2ccccc2)CC1,-24.2,66.1*,1.5,-43.6,-3.9
CCn1cc(CN2CCC(C(=O)Nc3cccc(-c4cccc(F)c4)c3)CC2)cn1,-29.1,-4.8,1.9,-36.1,-3.0
Cc1cc(-c2ccc(C)c(S(=O)(=O)NC(c3cccs3)C(C)C)c2)on1 (configuration not stated),1.1,x,-0.2,x,x
N#Cc1c(Sc2ncc(C(F)(F)F)cc2Cl)nsc1C/C=N\OCc1c(F)cccc1Cl,1.8,-4.3,0.5,57.7*,2.3
Cc1onc(-c2ccccc2)c1C(=O)NNC(=S)NC(=O)c1ccc(Cl)cc1Cl,-4.0,30.3*,31.8*,-13.0,-2.6
